Experiment [1] can be described thus: qHTS to identify inhibitors of the type 1 interferon - major histocompatibility complex class I in skeletal muscle: primary screen against the NCATS LOPAC collection (AID 1347405).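 Note: lytic HiBiT luminescence reporting HLA-B protein level.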 Note: potency is the fitted concentration of half-maximal effect. Put shortly: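 Luminescence from HiBiT fused to endogenous HLA-B in CRISPR-engineered human myoblasts served as the read-out. Cells received 4.0 ng/ml IFN-beta plus compound (seven concentrations, 1:4.3 steps, highest 46 uM final) for 24 hrs before lytic detection.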
Background: qHTS replaces the single test concentration by a dilution series.

Experiment [2] in a line: qHTS for inhibitors of adenylyl cyclases using a fission yeast platform: a pilot screen against the NCATS LOPAC library (AID 1347410). The procedure, abridged: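 Read-out: fbp1-GFP fluorescence by laser scanning cytometry (488 nm laser), a gain of signal when AC/cAMP-PKA signalling is inhibited. Strain CHP2027 expressing AC9, GNAS and PDE4D2; compounds at up to 57 µM; 18 h, 30C.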

Experiment [3] can be described thus: Validation qHTS assay for inhibitors of Activation Induced Cytidine Deaminase (AID): UDG Counterscreen signal (AID 1347427). Put shortly:
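Counterscreen read of UDG activity (2 U/mL, 4/3x) in the FRET deamination format with AID (1 uM, 4/3x), DJC20/DJC23 substrates (250 nM, 4x), 4 h at room temperature. NaOH stop, fluorescence at 560 ex/665 em.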

Experiment [4] addresses Single-stranded DNA cytosine deaminase (Homo sapiens) (UniProt Q9GZX7). Kind of experiment: Validation qHTS assay for inhibitors of Activation Induced Cytidine Deaminase (AID): AID signal (AID 1347429). The procedure, abridged:
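Fluorescence at 540 nm excitation and 590 nm emission reports ssDNA cytosine deamination by AID, with UDG in the same well. Compound-treated reactions ran 4 hr at room temperature with DJC20/DJC23 substrate, followed by 30 min NaOH treatment.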

A short description of experiment [5]: Primary qHTS for inhibitors of La Crosse Virus (LACV) - induced cell death in SH-SY5Y cells (AID 1508616). Note: potency is the fitted concentration of half-maximal effect. The procedure, abridged:
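Protection against LACV-induced cell death is scored in SH-SY5Y cells exposed to compounds and virus (0.01 MOI) for 6 days. Data normalized to virus-infected DMSO wells and virus-free DMSO wells.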

Experiment [6] has as its target Calcium and integrin-binding protein 1 (Homo sapiens) (UniProt Q99828). Kind of experiment: Validation qHTS for Identification of Calcium Integrin Binding protein 1 (CIB1) Competitor (AID 1508618). The procedure, abridged:
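Displacement of FITC-alphaIIb peptide (100 nM) from CIB1-GST (1 uM) is monitored by polarization in quantitative HTS format; buffer carries 5 mM CaCl2 and 125 mM NaCl at pH 7.4, incubations are at room temperature.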

Records with an inconclusive call do not appear. Calls of active or inactive are those of the source. Calls come from the whole dose curve; as a rule, active = well fitted curve in the direction sought with a large enough effect; inconclusive = small, poorly fitted or top-dose-only effect, or another doubt; inactive = no such curve, though single readings can be large; an effect the other way counts as inactive or inconclusive.

Sequence of Calcium and integrin-binding protein 1 (Homo sapiens) (Q99828 whole entry, looked up): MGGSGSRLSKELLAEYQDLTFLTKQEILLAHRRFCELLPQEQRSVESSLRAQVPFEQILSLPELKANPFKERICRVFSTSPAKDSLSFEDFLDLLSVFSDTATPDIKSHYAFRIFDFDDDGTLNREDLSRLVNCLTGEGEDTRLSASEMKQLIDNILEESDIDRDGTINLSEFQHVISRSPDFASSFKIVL
Sequence of Single-stranded DNA cytosine deaminase (Homo sapiens) (Q9GZX7 whole entry, looked up): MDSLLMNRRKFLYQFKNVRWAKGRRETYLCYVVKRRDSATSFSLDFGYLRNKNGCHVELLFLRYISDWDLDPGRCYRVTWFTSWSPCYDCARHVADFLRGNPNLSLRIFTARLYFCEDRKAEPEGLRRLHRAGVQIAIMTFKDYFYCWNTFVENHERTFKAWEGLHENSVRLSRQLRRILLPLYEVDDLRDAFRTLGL

Turning to `OC[C@H]1O[C@@H](n2cnc3c(NC4CCCC4)ncnc32)[C@H](O)[C@@H]1O`, the Potency result in experiment [1], in experiment [3], in experiment [4] and in experiment [5] was “inactive” throughout. The molecule was called inactive in experiment [2] and in experiment [6].
Turning to `NCCCS(=O)(=O)O`, the Potency result in experiment [1], in experiment [3], in experiment [4] and in experiment [5] was “inactive” in each case. Moreover, the outcome in experiment [2] and in experiment [6] was inactive.
Regarding `CC(C)(C=O)Cc1cc(C(C)(C)C)c(O)c(C(C)(C)C)c1`, the Potency entry in experiment [1], in experiment [3], in experiment [4] and in experiment [5] was “inactive” in each case. Besides, the molecule was classed as inactive in experiment [2] and in experiment [6].
For `O=Nc1ccc2oc(=O)ccc2c1`, the Potency entry in experiment [1], in experiment [3], in experiment [4] and in experiment [5] was “inactive” throughout. In addition, the call in experiment [2] and in experiment [6] was inactive.
Consider `CCCN(CC1CC1)c1nc(C)nc(Nc2c(Cl)cc(Cl)cc2Cl)c1Cl`, for which the Potency entry in experiment [1], in experiment [3], in experiment [4] and in experiment [5] was “inactive” throughout. Further, the call in experiment [2] and in experiment [6] was inactive.
As for `CC(C)NC[C@H](O)COc1cccc2[nH]ccc12`, the Potency entry in experiment [1], in experiment [3], in experiment [4] and in experiment [5] was “inactive” in each case. Also, the molecule was classed as inactive in experiment [2] and in experiment [6].
For the molecule `CN1C2CCC1CC(OC(=O)C(O)c1ccccc1)C2` (stereo not drawn), the Potency entry in experiment [1], in experiment [3], in experiment [4] and in experiment [5] was “inactive” throughout. The call in experiment [2] and in experiment [6] was inactive.
For `COc1ccc(NC(=O)/C=C/c2ccc(Cl)cc2)cc1`, the Potency entry in experiment [1], in experiment [3], in experiment [4] and in experiment [5] was “inactive” throughout. Moreover, the molecule was called inactive in experiment [2] and in experiment [6].
With `O=C(O)CNC(=O)C(CS)Cc1ccccc1` (stereo not drawn), the Potency entry in experiment [1], in experiment [3], in experiment [4] and in experiment [5] was “inactive” each time. Besides, the molecule was called inactive in experiment [2] and in experiment [6].
As for `COc1cccc(OC)c1OCCNCC1COc2ccccc2O1` (stereo not drawn), the Potency entry in experiment [1], in experiment [3], in experiment [4] and in experiment [5] was “inactive” throughout. For the same molecule, the outcome in experiment [2] and in experiment [6] was inactive.
As for `C=CC(C)=C[C@@]1(C)SC(=O)C(C)=C1O`, the Potency result in experiment [1], in experiment [3], in experiment [4] and in experiment [5] was “inactive” each time. The result in experiment [2] and in experiment [6] was inactive.
As to `Oc1cc2c(cc1O)CN(C(=S)NCCc1ccc(Cl)cc1)CCC2`, the Potency result in experiment [1], in experiment [3] and in experiment [4] was “inactive” in each case. Also, the result in experiment [2] and in experiment [6] was inactive. Moreover, the Potency in experiment [5] is 2.24 µM (active).
On to `CC1(C)CCC=[N+]1[O-]`, for which the Potency result in experiment [1], in experiment [3], in experiment [4] and in experiment [5] was “inactive” throughout. The molecule was called inactive in experiment [2] and in experiment [6].
Turning to `O=P(O)(O)C(Cl)(Cl)P(=O)(O)O`, the Potency result in experiment [1], in experiment [3] and in experiment [4] was “inactive” throughout. Moreover, the molecule was called inactive in experiment [2] and in experiment [6].
In the case of `CC(=O)/C=C1\C(=O)N(C)c2ccccc21`, the Potency in experiment [1] was 22.4 µM (active). For the same molecule, the molecule was called inactive in experiment [2] and in experiment [6]. Moreover, the Potency entry in experiment [3] and in experiment [4] was “inactive” in each case.
As to `C[N+](C)(C)CCOP(=O)(O)OP(=O)([O-])OC[C@H]1O[C@@H](n2ccc(N)nc2=O)[C@H](O)[C@@H]1O`, the Potency result in experiment [1], in experiment [3] and in experiment [4] was “inactive” throughout. Besides, the outcome in experiment [2] and in experiment [6] was inactive.
For `CC(=O)SCC[N+](C)(C)C`, the Potency entry in experiment [1], in experiment [3] and in experiment [4] was “inactive” throughout. Moreover, the molecule was called inactive in experiment [2] and in experiment [6].
For the molecule `CNC(=O)[C@H]1O[C@@H](n2cnc3c(NCc4cccc(I)c4)ncnc32)[C@H](O)[C@@H]1O`, the Potency entry in experiment [1], in experiment [3] and in experiment [4] was “inactive” throughout. In addition, the outcome in experiment [2] and in experiment [6] was inactive.
With `Clc1ccc(N2CCN(Cc3cc4ccccn4n3)CC2)cc1`, the Potency result in experiment [1], in experiment [3], in experiment [4] and in experiment [5] was “inactive” throughout. The outcome in experiment [2] and in experiment [6] was inactive.
As for `N#C/C(=C\c1ccc(-c2cc(Cl)ccc2Cl)o1)C(=O)Nc1cccc2ncccc12`, in experiment [1], the Potency is 14.1 µM (active). For the same molecule, the outcome in experiment [2] and in experiment [6] was inactive. For the same molecule, the Potency result in experiment [3] and in experiment [4] was “inactive” each time.
On to `CCN(CC)c1ncnc2c1ncn2[C@@H]1O[C@H](COP(=O)(O)OP(=O)(O)C(Br)(Br)P(=O)(O)O)[C@@H](O)[C@H]1O`, for which the Potency result in experiment [1], in experiment [3] and in experiment [4] was “inactive” each time. Besides, the call in experiment [2] and in experiment [6] was inactive.
As for `Clc1ccc(N2CCN(Cc3c[nH]c4ncccc34)CC2)cc1`, the Potency entry in experiment [1], in experiment [3], in experiment [4] and in experiment [5] was “inactive” throughout. In addition, the result in experiment [2] and in experiment [6] was inactive.
With `COc1cc2c(CCNC(C)=O)c[nH]c2cc1Cl`, the Potency entry in experiment [1], in experiment [3] and in experiment [4] was “inactive” throughout. Further, the outcome in experiment [2] and in experiment [6] was inactive.
As to `Fc1ccc(C(OCCCc2cnc[nH]2)c2ccc(F)cc2)cc1`, the Potency result in experiment [1], in experiment [3] and in experiment [4] was “inactive” each time. Besides, the result in experiment [2] and in experiment [6] was inactive.
Take `Cc1cc(NC(=O)Nc2ccc3c(ccn3C)c2)sn1`: the Potency entry in experiment [1], in experiment [3], in experiment [4] and in experiment [5] was “inactive” each time. Further, the molecule was classed as inactive in experiment [2] and in experiment [6].
In the case of `NC(CCCP(=O)(O)O)C(=O)O` (stereo not drawn), the Potency result in experiment [1], in experiment [3], in experiment [4] and in experiment [5] was “inactive” each time. The result in experiment [2] and in experiment [6] was inactive.
For `NCCSSCCN`, the Potency entry in experiment [1], in experiment [3], in experiment [4] and in experiment [5] was “inactive” in each case. For the same molecule, the molecule was called inactive in experiment [2] and in experiment [6].

These data come from PubChem BioAssay (NCATS).
